The text below walks through data of PubChem BioAssay.

The structures appear in SMILES notation. Activity calls are given as the source filed them.

A short description of assay [1]: compound effects on lung adenocarcinoma cell viability – A549, calcein-AM fluorescence, 48 h, basal, profiling panel (AID 1162). The conditions noted are these: higher = more signal.
The nature of assay [2]: compound effects on differentiated 3T3-L1 adipocyte viability – cell-based, 3T3-L1 adipocytes, calcein-AM fluorescence, 48 h, basal, profiling panel (AID 1163). The following applies: 3T3-L1 adipocytes viability, higher = more signal.
A short description of assay [3]: compound effects on hepatocellular carcinoma cell viability – HepG2, calcein-AM fluorescence, 48 h, basal, profiling panel (AID 1164). The conditions noted are these: higher = more signal.
A short description of assay [4]: compound effects on multiple myeloma cell viability – MM1S, calcein-AM fluorescence, 48 h, basal, profiling panel (AID 1165). The conditions noted are these: higher = more signal.
Assay [5] in a line: calcein-AM signal in unstimulated myeloma cells – cell-based, calcein-AM fluorescence, 48 h, PK04 Diversity Set, profiling panel (AID 1166).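 Further: cells grown under basal conditions without added stimulus.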 The following applies: RPMI8226 myeloma viability, higher = more signal.
Assay [6] can be described thus: JC-1 mitochondrial signal, unstimulated HepG2 cells – cell-based, JC-1 fluorescence, 24 h, 100 nL compound, profiling panel (AID 1167). The following applies: HepG2 mitochondrial potential, higher = more signal.
Assay [7] can be described thus: JC-1 mitochondrial signal, unstimulated adipocytes – cell-based, JC-1 fluorescence, 3T3-L1 adipocytes, 24 h, 100 nL compound, profiling panel (AID 1168). The conditions noted are these: JC-1 mitochondrial fluorescence, higher = more signal, called active from +8 up or from −8 down.
Assay [8] is described as follows: JC-1 mitochondrial signal, unstimulated myeloma cells – cell-based, JC-1 fluorescence, RPMI8226, 24 h, 100 nL compound, profiling panel (AID 1169). The conditions noted are these: JC-1 mitochondrial potential fluorescence, higher = more signal.
Assay [9] can be described thus: JC-1 mitochondrial signal, unstimulated MM1S myeloma – cell-based, JC-1 fluorescence, 24 h, 100 nL compound, profiling panel (AID 1170). The conditions noted are these: MM1S mitochondrial potential, higher = more signal.
Assay [10] is described as follows: resazurin metabolic signal in A549 cells – cell-based, resazurin fluorescence, 24 h, PK04 Diversity Set, profiling panel (AID 1171). The conditions noted are these: A549 viability, higher = more signal, called active from +8 up or from −8 down.
Further: test concentration not given here.

`CCCC[C@@H]1C[C@H]1[C@@H](NC(=O)c1ccccc1)c1ccc(-c2ccccc2)cc1`: the z-score in [1] is -1.54; in assay [2], -1.15; in assay [3] it was -3.24; in assay [4] it was -2.55; in [5] it was -4.26; in [6], -3.59. Further, the z-score in [7] is -0.49 (inactive); in assay [8], -0.568; in assay [9], -2.19; in assay [10], -1.31 (inactive).
For `COc1ccc([Si](C)(C)[C@@H]2[C@@H](CCO)O[C@]3(C(=O)N(Cc4cccc(N(C=O)c5ccccc5)c4)c4ccccc43)[C@H]2C)cc1`, the z-score in [1] is -1.54; in assay [2], 1.72; in assay [3] it was -0.854; in assay [4] it was -1.12; in [5], -1.68; in [6] it was 0.719. Moreover, the z-score is -0.0903 (inactive) in [7], -0.881 in assay [8], 0.0823 in [9] and -2.24 (inactive) in assay [10].
For `C=CCN1C(=O)[C@@]2(O[C@@H](CCO)[C@H]([Si](C)(C)c3ccc(OC)cc3)[C@H]2C)c2cc(N3C(=O)COc4ccccc43)ccc21`, the z-score was -3.41 in [1]; -0.967 in [2]; -4.72 in [3]; -2.74 in assay [4]; -4.33 in [5]; -2.17 in [6]. Further, the z-score in assay [7] is 2.78 (inactive); in [8] it was -1.01; in assay [9] it was -2.24; in assay [10], -5.02 (inactive).
As for `CN1C(=O)C2C=CC(C(O)c3ccccc3)N(NC(=O)OC(C)(C)C)C2C1=O` (stereo not given), the z-score in [1] is -1.66; in [2], 0.103; in assay [3], -0.983; in assay [4], -0.965; in assay [5] it was -0.386; in assay [6], -1.22. Besides, the z-score was -0.0572 (inactive) in assay [7], -0.306 in assay [8], 0.32 in assay [9] and -0.449 (inactive) in assay [10].
As to `[N-]=[N+]=NCc1ccccc1C[C@]1(C(N)=O)N=C(c2ccc(OCCCO)cc2)O[C@H]1c1ccccc1N=[N+]=[N-]`, the z-score in assay [1] is -0.169; in assay [2] it was 0.0873; in assay [3], -0.153; in [4], -2.05; in assay [5], -1.55; in assay [6] it was -0.727. Also, the z-score was -1.38 (inactive) in assay [7], -1.04 in [8], -0.649 in [9] and -0.38 (inactive) in assay [10].
As to `Cc1ccc(S[C@]2(C(=O)NCC(F)(F)F)CC(=O)N(C3Cc4ccccc4C3)[C@@H]2c2ccc(CO)cc2I)cc1`, the z-score in [1] was 0.833; in assay [2], 0.236; in [3], 0.506; in assay [4], -2.1; in [5], -3.02; in [6], 0.194. Besides, the z-score in assay [7] is -0.131 (inactive); in assay [8], 0.045; in assay [9] it was -1.4; in assay [10], 0.537 (inactive).
On to `CC(C)C[C@@H]1NC(=O)[C@@H]2C[C@H](C(=O)NCCCCN(C)C)[C@H](c3ccc(O)cc3)N2C1=O`, for which the z-score in [1] is -0.583; in assay [2] it was -0.339; in [3] it was -0.375; in [4], 0.12; in assay [5] it was 0.579; in assay [6] it was -1.26. The z-score in assay [7] is -0.0811 (inactive); in assay [8] it was -0.0507; in assay [9], 0.218; in [10], 0.408 (inactive).
Regarding `C=CCN1Cc2ccccc2C[C@]2(N=C(c3ccc(OCCCO)cc3)O[C@@H]2c2ccccc2)C1=O`, the z-score in [1] was -0.584; in assay [2], 0.975; in assay [3], -0.676; in assay [4] it was -3.58; in assay [5], -3.71; in [6], 0.96. Also, the z-score in assay [7] is 0.101 (inactive); in [8] it was -1.16; in [9], -0.762; in [10], -2.13 (inactive).
Consider `CC1CC/C=C\[C@H]2OC34C=CCN(Cn5nnc6ccccc65)C(=O)[C@H]3N(CCCO)C(=O)[C@@H]4C2C(=O)O1` (stereo not given in full), for which the z-score in [1] is -0.677; in assay [2] it was 1.5; in assay [3] it was -0.501; in [4] it was 0.159; in assay [5], -0.894; in [6] it was -0.0699. The z-score was -0.382 (inactive) in [7], 0.0216 in assay [8], 0.638 in assay [9] and 0.356 (inactive) in assay [10].
On to `CCCCCCCCCCC(O)C1C=CC2C(=O)N(c3ccccc3)C(=O)C2N1Nc1ccc([N+](=O)[O-])cc1` (stereo not given), for which the z-score was -2.28 in assay [1]; -0.581 in assay [2]; -1.82 in assay [3]; -3.31 in [4]; -4.22 in assay [5]; -2.87 in [6]. Also, the z-score in assay [7] was 0.656 (inactive); in [8], -1.13; in assay [9], -1.66; in assay [10], 0.381 (inactive).
Turning to `COc1ccccc1CN1C(=O)c2ccccc2[C@](Cc2ccccc2I)(C(=O)NCc2ccccc2)[C@@H]1c1ccc(CO)cc1`, the z-score in assay [1] is 0.049; in [2], 0.218; in [3], -0.733; in [4], -0.325; in [5], -1.92; in assay [6], 0.37. Further, the z-score is 0.368 (inactive) in assay [7], -0.0456 in assay [8], -0.318 in [9] and -0.5 (inactive) in assay [10].
Regarding `C=C(/C(=C/C[C@@H](OC(C)=O)c1ccc(CO)o1)c1cnc2ccccc2c1)C(C)C`, the z-score in assay [1] is -0.0718; in [2], 1.36; in assay [3] it was -1.07; in assay [4], -0.644; in assay [5], -0.596; in assay [6], -1.33. Also, the z-score is -0.561 (inactive) in assay [7], -0.292 in assay [8], 0.335 in assay [9] and -1.45 (inactive) in [10].
As to `CC1CC/C=C\[C@H]2OC34C=CCN(CCN5CCOCC5)C(=O)[C@H]3N(CCCCCO)C(=O)[C@@H]4C2C(=O)O1` (stereo not given in full), the z-score is -0.365 in [1]; 0.374 in [2]; 0.68 in assay [3]; 1.09 in assay [4]; 0.0186 in [5]; -0.461 in assay [6]. Besides, the z-score was -0.189 (inactive) in [7], -0.0345 in assay [8], -0.107 in [9] and -0.19 (inactive) in assay [10].
Take `COCCOC(=O)N1C(=O)[C@@]2(c3cc(C#CC4=CCCCC4)ccc31)[C@H](c1ccc(OCCO)cc1)N1[C@H](c3ccccc3)[C@H](c3ccccc3)OC(=O)[C@H]1[C@@H]2C(=O)Nc1nc2ccccc2s1`: the z-score is 0.642 in [1]; 0.0841 in assay [2]; -0.153 in assay [3]; -0.381 in [4]; -0.259 in assay [5]; -2.79 in assay [6]. For the same compound, the z-score in [7] was -0.216 (inactive); in assay [8] it was -0.932; in [9], -1.63; in assay [10] it was -0.057 (inactive).
With `Cn1c2c(c3ccccc31)C(=O)C1NC2C=CC1(C)C(=O)OCc1ccccc1` (stereo not given), the z-score in [1] was -0.618; in [2], -0.0704; in assay [3], 0.583; in assay [4], -0.175; in assay [5] it was 0.0208; in assay [6], 0.603. For the same compound, the z-score is -1.65 (inactive) in [7], -0.0327 in assay [8], 0.426 in assay [9] and -0.078 (inactive) in [10].
